Screens as filed in PubChem.
A549 tox-1 = counter-screen for Nrf2 inhibitors: cytotoxicity in A549 cells | A549 ARE-Fluc cells, CellTiter-Fluor viability, 18-24 h | 390,000 compounds, 0.16% hits | Potency, µM (titrated, usually from 46 µM), usual class: inhibitors
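A549 ARE-Fluc cells in 5% FBS OPTI-MEM, 5000 cells/well, rested 2 h then exposed to compounds in concentration-response for 18-24 h at 37 °C. Viability by CellTiter-Fluor fluorescence (Ex 405/Em 525) after 30 min; luciferase luminescence (BugLite, 15 min, RT) read afterwards.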
Rango release inh = inhibition of RanGTP-driven Rango-importin beta dissociation. O95149+P62826. Biochemical FRET Rango-importin beta, RanGTP-induced dissociation. Potency, µM (top dose mostly 46.1 µM). 340,000 compounds, 0.071% hits. AID 540253; calls by dose curve; further: nearly all actives have a fitted effect of over 45% in size
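Two FRET readings bracket the reaction: one 5 min after compound meets Rango–importin beta, another 45 min after RanGTP-RCC1 (0.6 uM Ran, 0.2 uM RCC1, 2 mM GTP) is added. Only the second defines inhibition.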
Nrf2 inh = inhibitors of Nrf2 signaling; A549 ARE-Fluc reporter, luciferase luminescence, 18-24 h; Potency, µM (highest dose often 46 µM), actives largely listed as inhibitors; 360,000 compounds, 2.1% hits; further: nearly all actives have a fitted effect of over 60% in size
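In this cell-based qHTS, ARE-driven firefly luciferase in A549 cells reports Nrf2 activity; the luminescent signal after BugLite lysis is the measured value, with a prior CellTiter-Fluor read for cell health.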
Nrf2 activator = Nrf2 pathway activation; Potency, µM (highest dose often 46.1 µM), most hits filed as activators; 410,000 compounds, 0.31% hits; AID 624171; AREc32 ARE-luciferase reporter (MCF7-derived line), luminescence, 24 h; further: nearly all actives have a fitted effect of over 65% in size
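Quantitative high-throughput format: AREc32 reporter cells, 1000 per well, received compound by pin transfer and were incubated 24 hr at 37 deg C, 5% CO2, before Steady-Glo luminescence detection.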
Rango complex inh = Rango-importin beta binding inhibition | Rango CFP/YFP FRET sensor + importin beta, 45 min | Potency, µM (series often up to 92.2 µM) | 340,000 compounds, 0.031% hits; calls by dose curve; further: nearly all actives have a fitted effect of over 15% in size
Target sequence (Q14974 whole entry, looked up): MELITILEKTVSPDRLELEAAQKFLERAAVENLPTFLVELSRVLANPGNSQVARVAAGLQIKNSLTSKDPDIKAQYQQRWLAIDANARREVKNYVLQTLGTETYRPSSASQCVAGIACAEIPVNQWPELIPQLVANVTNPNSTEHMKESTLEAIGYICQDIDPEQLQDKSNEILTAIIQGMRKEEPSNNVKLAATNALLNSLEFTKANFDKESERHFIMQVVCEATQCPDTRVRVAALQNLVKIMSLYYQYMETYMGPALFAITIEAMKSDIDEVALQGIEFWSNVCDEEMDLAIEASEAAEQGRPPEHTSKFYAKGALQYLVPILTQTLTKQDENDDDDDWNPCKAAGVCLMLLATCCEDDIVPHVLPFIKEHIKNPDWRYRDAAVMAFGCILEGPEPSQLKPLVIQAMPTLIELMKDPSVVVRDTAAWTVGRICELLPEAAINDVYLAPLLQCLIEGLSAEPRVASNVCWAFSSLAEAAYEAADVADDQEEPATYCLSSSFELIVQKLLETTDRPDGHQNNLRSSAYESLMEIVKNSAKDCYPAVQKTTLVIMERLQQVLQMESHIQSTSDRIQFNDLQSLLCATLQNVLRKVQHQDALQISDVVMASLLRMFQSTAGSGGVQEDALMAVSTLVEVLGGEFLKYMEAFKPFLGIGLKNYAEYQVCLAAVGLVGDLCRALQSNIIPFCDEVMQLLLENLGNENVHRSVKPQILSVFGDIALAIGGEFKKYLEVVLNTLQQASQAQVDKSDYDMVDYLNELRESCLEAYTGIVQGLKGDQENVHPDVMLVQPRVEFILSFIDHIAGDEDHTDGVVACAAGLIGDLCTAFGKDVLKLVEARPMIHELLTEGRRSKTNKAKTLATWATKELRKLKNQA
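FRET biosensor (snurportin 1 IBB flanked by EYFP and cerulean), 50 nM, with compound 5 min, then 0.125 microM importin beta in PBS, 1 mM DTT, 0.02% Tween-20, 0.1% BSA. CFP/YFP ratio read after 45 min at room temperature; pre-read flags interference.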
FLuc counter 3 = blocks purified firefly luciferase in Nrf2 counterscreen; Potency, µM (top dose mostly 57.5 µM), hits mostly inhibitors; shares compounds with Nrf2 inh; AID 720522; 1,400 compounds, 4% hits; purified firefly luciferase, luminescence inhibition; further: nearly all actives have a fitted effect of over 65% in size
A549 tox-2 = toxic to A549 ARE-Fluc cells in Nrf2 counterscreen; A549 ARE-Fluc cells, cytotoxicity counterscreen; 1,400 compounds, 2% hits; AID 720523; Potency, µM (highest dose often 46.1 µM), actives largely listed as inhibitors; shares compounds with Nrf2 inh;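 further: cells exposed to compounds for 18 to 24 hours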
Nrf2 ARE inh = reduces Nrf2 ARE reporter signal in A549 cells; shares compounds with Nrf2 inh; A549 ARE-firefly luciferase reporter, luminescence; Potency, µM (series often up to 46.1 µM), actives largely listed as inhibitors; 1,400 compounds, 74% hits; AID 720524; further: nearly all actives have a fitted effect of over 65% in size
Numbers stand for hits; [ ] = dose if it differs, or a comment. Shown are actives, neighbours in structure and some others; about 2.3% of the full set was active somewhere. Unless noted, the call rests on the fitted dose curve; in most records, active means well fitted curve in the direction sought with a large enough effect; inconclusive means small, poorly fitted or top-dose-only effect, or another doubt; inactive means no such curve, though single readings can be large; an effect the other way counts as inactive or inconclusive.

CCOC(=O)c1c(S(=O)(=O)N(C)C2CCCCC2)c(C)n(C)c1C was read as A549 tox-1 inactive, Rango release inh inactive, Nrf2 inh inactive, Nrf2 activator inactive and Rango complex inh inactive.
For COc1ccc(/C=C/C(=O)c2ccc(O)cc2)cc1CN1CCOCC1 the results were A549 tox-1 inactive, Rango release inh inactive, Nrf2 inh inactive, Nrf2 activator inconclusive and Rango complex inh inactive.
`COc1ccc(CN(C(=O)c2cccs2)C(C(=O)NC2CCCCC2)c2ccc3ncccc3c2)cc1` (centres undefined) gave A549 tox-1 inactive, Rango release inh inactive, Nrf2 inh inactive, Nrf2 activator inactive and Rango complex inh inactive.
For COc1ccc2c(c1)cc1c(=O)n(CC(=O)NC3CC3)nc(C)n12 the results were A549 tox-1 inactive, Nrf2 inh inactive and Nrf2 activator inactive.
Screening COc1ccccc1C(=O)Nc1ccc2c(c1)nc1n2CCN(C2CCCCC2)C1 returned A549 tox-1 inactive, Rango release inh inactive, Nrf2 inh inactive, Nrf2 activator inactive and Rango complex inh inactive.
For COc1ccc(/C=C2\SC(=O)N(CCCC(=O)Nc3cc(Cl)ccc3C(=O)O)C2=O)cc1 the results were A549 tox-1 inactive, Rango release inh inactive, Nrf2 inh 0.73µM, Nrf2 activator inactive, Rango complex inh inactive, FLuc counter 3 12µM, A549 tox-2 inactive and Nrf2 ARE inh 1.5µM.
Screening O=C(Cn1cnc2ccccc21)Nc1ccc(SC(F)F)cc1 returned A549 tox-1 inactive, Rango release inh inactive, Nrf2 inh 4.1µM, Nrf2 activator inactive, Rango complex inh inconclusive, FLuc counter 3 inactive, A549 tox-2 inactive and Nrf2 ARE inh inconclusive.
Screening CCCCN(CCCC)S(=O)(=O)c1ccc2oc(C(=O)NCc3ccc(C)cc3)c(C)c2c1 returned A549 tox-1 inactive and Nrf2 activator inactive.
`Cc1ccc([N+](=O)[O-])cc1Nc1nc(N2CCCC2)nc(N2CCCC2)n1` gave A549 tox-1 inactive, Rango release inh inactive, Nrf2 inh inconclusive, Nrf2 activator inactive and Rango complex inh inactive.
`Cn1c2c(c(=O)[nH]c1=O)C(c1cccc(O)c1)C1=C(N2)c2ccccc2C1=O` (centres undefined) gave A549 tox-1 inactive, Rango release inh inactive, Nrf2 inh 8.2µM, Nrf2 activator inactive[9.22 µM], Rango complex inh inactive, FLuc counter 3 inactive, A549 tox-2 inconclusive and Nrf2 ARE inh 4.6µM.
`CC1(C)CC(N2CCCC2)=CC(=[N+]2CCCCC2)C1` gave A549 tox-1 inactive, Rango release inh inactive, Nrf2 inh 4.1µM, Nrf2 activator inactive, Rango complex inh inactive, FLuc counter 3 inactive, A549 tox-2 inactive and Nrf2 ARE inh 5.2µM.
`CCn1c(COc2cccc(C)c2C)nnc1SCC(=O)N1CCN(c2ccc(OC)cc2)CC1` gave A549 tox-1 inactive, Rango release inh inactive, Nrf2 inh 9.2µM, Nrf2 activator inactive, Rango complex inh inactive, FLuc counter 3 inactive, A549 tox-2 inactive and Nrf2 ARE inh 8.2µM.
CC1CCc2nc(-c3cc4ccc(O)cc4oc3=O)sc2C1 (centres undefined) was read as A549 tox-1 inconclusive, Nrf2 inh 2.31µM, FLuc counter 3 0.0379µM, A549 tox-2 inactive and Nrf2 ARE inh 18.4µM.
`CC(=O)c1cc2cccc(OC3(C)CCN(Cc4ccc(-c5ccccn5)cc4)C3)c2o1` (centres undefined) gave Nrf2 activator inactive.
`CCOC(=O)c1[nH]c2ccc(Cl)cc2c1NC(=O)/C=C/c1ccc2c(c1)OCO2` gave A549 tox-1 inactive, Rango release inh inactive, Nrf2 inh 5.17µM, Nrf2 activator inactive, Rango complex inh inactive, FLuc counter 3 inactive, A549 tox-2 inactive and Nrf2 ARE inh 4.11µM.
